A selection: hits, their analogues and other compounds. The true share with any hit is near 1.4%.
Polio RdRp inh = poliovirus RNA polymerase inhibition | % elongation, % (compound at 16.7 µg/mL) | actives 0.66% (n = 150,000) | P03300 | poliovirus polymerase elongation, fluorescence polarization; hits give low values; in the data active means % elongation below about 90%
Mtb MbtI inh = blocks the Mycobacterium tuberculosis siderophore enzyme MbtI. purified MbtI enzyme, fluorescence intensity read-out. P9WFX0. inhibition, % (no concentration beside the values). actives 0.89% (n = 100,000); in the data active means inhibition mostly above about 56%, no sharp cut-off; inactive means mostly below about 77%
AID504770 = growth inhibitors of E. coli YBA685 in a screen for V. cholerae RctB (chromosome II replication) inhibitors; E. coli YBA685 rctB-dependent plasmid, OD600 growth, 3 h; hits give low values; z-score (no concentration beside the values); actives 0.27% (n = 130,000); in the data active means z-score below about -2, passing the limit was not always enough
MenB inh = inhibitors of Mycobacterium tuberculosis MenB enzyme; MenB enzyme assay, absorbance read-out; inhibition, % (no concentration beside the values); actives 0.43% (n = 100,000); in the data active means inhibition above about 21%, passing the limit was not always enough
Target sequence (P9WNP5 whole entry, looked up): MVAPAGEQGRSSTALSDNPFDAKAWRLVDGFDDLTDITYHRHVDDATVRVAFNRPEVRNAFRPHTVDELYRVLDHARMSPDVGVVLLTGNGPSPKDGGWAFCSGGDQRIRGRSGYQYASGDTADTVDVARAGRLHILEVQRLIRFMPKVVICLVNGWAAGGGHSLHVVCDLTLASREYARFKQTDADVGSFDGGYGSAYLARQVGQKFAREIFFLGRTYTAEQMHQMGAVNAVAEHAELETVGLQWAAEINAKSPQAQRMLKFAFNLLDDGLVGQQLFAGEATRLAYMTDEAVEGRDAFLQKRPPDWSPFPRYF
Numbers without * were called inactive; ! = not confirmed by another sample.

Screening C=CCC1Cc2ccccc2C(CC=C)N1 (stereo not drawn) returned Polio RdRp inh 100.0, Mtb MbtI inh -3.1, AID504770 -0.1 and MenB inh 39.3*.
Screening S=c1[nH]nc(Nc2cccc(Br)c2)s1 returned Polio RdRp inh 102.0, Mtb MbtI inh 98.0*, AID504770 -0.35 and MenB inh -32.0.
`COC(=O)c1c(-c2cccs2)csc1NC(=O)c1cc(OC)cc(OC)c1` gave Polio RdRp inh 71.0*.
COc1ccc(-c2nn[nH]n2)cc1 was read as Polio RdRp inh 103.0, Mtb MbtI inh 0.9, AID504770 1.85 and MenB inh 38.5*.
`CC1CN(C(=O)c2cccc(S(=O)(=O)N3CCOCC3)c2)C(=NC2CCCCC2)S1` (stereo not drawn) gave Polio RdRp inh 97.0, Mtb MbtI inh -3.5, AID504770 0 and MenB inh -16.8.
Screening O=C1C=CC(=O)N1CCc1ccccc1 returned Polio RdRp inh 102.0, Mtb MbtI inh 93.2* and AID504770 -1.55.
For O=C(O)c1cnc2ccccn2c1=O the results were Polio RdRp inh 102.0, Mtb MbtI inh 89.5, AID504770 0.85 and MenB inh 27.3*.
Clc1ccccc1C1SCC2Nc3ccccc3CN21 (stereo not drawn) was read as Polio RdRp inh 105.0, Mtb MbtI inh -4.8, AID504770 -0.75 and MenB inh 70.5*.
CC(C)S(=O)(=O)C1=NSC2=NC(=O)/C(=C\c3ccco3)C(=N)N21 was read as Polio RdRp inh 79.0*, Mtb MbtI inh 15.4, AID504770 0 and MenB inh -63.3.
Screening Cn1c(N)c(C#N)c2c(c1=S)CCCC2 returned Polio RdRp inh 88.0*, Mtb MbtI inh 23.9, AID504770 -2.85* and MenB inh -45.2.
For COc1ccc(C(CCN2C(=O)CCC2=O)C2CCOC(C)(C)C2)cc1 (stereo not drawn) the results were Polio RdRp inh 101.0, Mtb MbtI inh 0.3, AID504770 0 and MenB inh -38.8.
Screening COC(=O)c1c(-c2cccs2)csc1NC(=O)c1ccc(OC)c(OC)c1 returned Polio RdRp inh 69.0*.
For COc1ccccc1N1CCN(C(=O)c2ccc[nH]c2=S)CC1 the results were Polio RdRp inh 101.0, Mtb MbtI inh 81.1*, AID504770 1.45 and MenB inh -35.6.
Screening C=CCNC(=O)c1cc(-c2ccccc2)on1 returned Polio RdRp inh 100.0, Mtb MbtI inh 8.2, AID504770 -0.1 and MenB inh 33.8*.
`COc1ccc(-c2noc(N3CCCC(C(=O)NCCc4ccc(OC)c(OC)c4)C3)n2)cc1` (stereo not drawn) gave Polio RdRp inh 101.0, Mtb MbtI inh -3.7, AID504770 0.05 and MenB inh -18.8.
For Oc1ccc(/C=N/N2CCN(Cc3cccc4ccccc34)CC2)cc1O the results were Polio RdRp inh 105.0, Mtb MbtI inh 14.6, AID504770 -0.8 and MenB inh -16.7.
For C=CCn1c(SC)nc2c1c(=O)[nH]c(=O)n2C the results were Polio RdRp inh 99.0, Mtb MbtI inh 96.3*, AID504770 0.55 and MenB inh -28.3.
COc1ccc(N2C(=O)Cc3ccccc3C2=O)cc1 was read as AID504770 0.3.
For Cn1c(=NC(=O)C2CC(=O)N(c3ccc4c(c3)OCCO4)C2)sc2ccccc21 (stereo not drawn) the results were Polio RdRp inh 99.0, Mtb MbtI inh 0.1, AID504770 -0.65 and MenB inh -29.0.
Screening COc1ccc(N=C2C(=O)Nc3ccc(Br)cc32)cc1 returned Polio RdRp inh 98.0, Mtb MbtI inh 0.4, AID504770 -0.95 and MenB inh -2.6.
CCCCC1C(=O)N(c2ccccc2)N(c2ccc(O)cc2)C1=O (stereo not drawn) was read as Polio RdRp inh 101.0, Mtb MbtI inh 84.0*!, AID504770 0.35 and MenB inh -9.7.
Cn1cnnc1S/C=C/C(=O)c1ccc(Cl)cc1 was read as Polio RdRp inh 102.0, Mtb MbtI inh 85.3*, AID504770 -1.3 and MenB inh -9.8.
CCn1cc(S(=O)(=O)N2CCC(C(=O)O)CC2)cn1 was read as Polio RdRp inh 103.0, Mtb MbtI inh 0.2, AID504770 -0.45 and MenB inh -24.1.
CN(C)c1ccc(/C=C2\C(=O)N(c3ccccc3)N=C2C(=O)O)cc1 was read as Polio RdRp inh 99.0, Mtb MbtI inh -49.0, AID504770 -0.05 and MenB inh -242.6.
Screening Cc1ccc(NC(=O)CN2C(=O)C(c3ccc(C(C)(C)C)cc3)=NC2(C)C)cc1 returned Polio RdRp inh 32.0*.
`CC1(C)CC(=O)c2c(nn(-c3ccccc3)c2N)C1` gave Polio RdRp inh 99.0, Mtb MbtI inh -8.2, AID504770 -1.2 and MenB inh -1.7.
For CCCOC1(C(F)(F)F)NC(=O)N(Cc2ccccn2)C1=O (stereo not drawn) the results were Polio RdRp inh 101.0, Mtb MbtI inh 2.7, AID504770 2.05 and MenB inh -29.5.

Screening data: PubChem, ICCB-Longwood Screening Facility, Harvard Medical School
